The source of these data is PubChem BioAssay (Tox21).

Assay [1] has as its target Thyrotropin-releasing hormone receptor (Homo sapiens) (UniProt P34981). The assay is described as follows: qHTS assay to identify small molecule agonists of the thyrotropin-releasing hormone receptor (TRHR) signaling pathway (AID 1346891; calls by dose curve;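 note: HEK293 cells expressing TRHR with calcium dye readout; series mostly up to about 58 µM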). In short, it runs like this: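 HEK293/TRHR cells, 1500 per well, 18 h 37 °C; Ca dye 2 h 37 °C; pin-tool compound addition (agonist mode); kinetic fluorescence 3 min, 1 s reads; 15 concentrations, triplicate.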
A general note: In qHTS, concentration-response curves come from the screen itself.

Assay [2] can be described thus: Human pregnane X receptor (PXR) small molecule agonists, qHTS cell viability counter screen (AID 1346977). Note: nearly all actives have a fitted effect of over 50% in size. In outline:
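Fluorescence read-out (CellTiter-Fluor) of viability in PXR-Luc HepG2 cells, multiplexed with the luciferase agonist read. Compounds in DMSO added after 5hr plating; 24hr total exposure at 37C, 5% CO2.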

A short description of assay [3]: Caspase-3/7 induction in HepG2 cells by small molecules, qHTS assay (AID 1346978). Note: nearly all actives have a fitted effect of over 15% in size. In short, it runs like this: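 Wild-type HepG2 cells, 2,000/well, settled 5 hr at 37 C and 5% CO2, then compound-treated for 17 hr; caspase-3/7 activity read by luminescent Caspase-Glo 3/7 after 30 min at room temperature.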
Assay [4] can be described thus: Caspase-3/7 induction in CHO-K1 cells by small molecules, qHTS cell viability counter screen (AID 1346979). Note: nearly all actives have a fitted effect of over 35% in size. Note: potency is the fitted concentration of half-maximal effect. In outline:
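CHO-K1 wt, 1,500 cells/well; 5hr pre-incubation 37C/5% CO2; compound pin transfer (DMSO); 16hr exposure; CellTiter-Fluor added, 1hr, fluorescence read.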

Assay [5] in a line: Caspase-3/7 induction in HepG2 cells by small molecules, qHTS cell viability counter screen (AID 1346981). Note: series mostly up to about 92 µM; nearly all actives have a fitted effect of over 30% in size. In short, it runs like this: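 Fluorescence read-out of live-cell protease activity (CellTiter-Fluor) after 1 hr with reagent. This was measured in the same wells as the caspase-3/7 luminescence, on HepG2 cells exposed to DMSO-dissolved compounds for 16 hr at 37 C.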
Assay [6] concerns the target Nuclear receptor subfamily 1 group I member 2 (Homo sapiens) (UniProt O75469). In words: Human pregnane X receptor (PXR) small molecule agonists, qHTS assay (AID 1346982). Note: nearly all actives have a fitted effect of over 35% in size. In short, it runs like this: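 HepG2 PXR-Luc reporter line, 5% charcoal-stripped FBS; 5 hr pre-incubation, compound (DMSO) 24 hr at 37 C/5% CO2; ONE-Glo 30 min RT; luminescence read-out.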
Assay [7] addresses Acetylcholinesterase (Homo sapiens) (UniProt P22303). The assay is described as follows: Acetylcholinesterase (AChE) small molecule antagonists: colormetric cell-based qHTS assay (AID 1347395; calls by dose curve; note: nearly all actives have a fitted effect of over 30% in size; note: potency is the fitted concentration of half-maximal effect). In short, it runs like this:
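SH-SY5Y cells; cpd 30 min 37 C; + DTNB/acetylthiocholine, 90 min 37 C; colorimetric thiocholine read; qHTS.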

Assay [8] has the same target. In words: Acetylcholinesterase (AChE) small molecule antagonists: fluorescence cell-based qHTS assay (AID 1347398; calls by dose curve; note: nearly all actives have a fitted effect of over 50% in size; note: potency is the fitted concentration of half-maximal effect). The note with it: Potency: AChE activity; outcome: AChE activity. In short, it runs like this:
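SH-SY5Y, 2,000 cells/well, attached overnight; cmpd 30 min 37 C; acetylthiocholine/Thiolite Green cocktail 40 min RT; fluorescence Ex/Em 490/520 nm.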

Assay [9] has the same target. The assay is described as follows: Acetylcholinesterase (AChE) small molecule antagonists: enzyme-based qHTS assay with human liver microsomes (AID 1347399; calls by dose curve; note: nearly all actives have a fitted effect of over 60% in size). The note with it: Potency: qHTS inhibition; outcome: qHTS inhibition. In outline:
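Recombinant human AChE (50 mU/mL in the enzyme mix) and human liver microsomes (0.25 mg/mL final) were preincubated with compound and NADPH (0.25 mg/mL final) for 30 min at 37 C. Acetylthiocholine/DTNB was then added; thiocholine was read colorimetrically after 10 min at room temperature.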

For assay [10], the target named is Cytochrome P450 2D6 (Homo sapiens) (UniProt P10635). The assay is described as follows: Cytochrome P450 Family 2 Subfamily D Member 6 (CYP2D6) small molecule antagonists: luciferase reporter qHTS assay (AID 1671196). Note: nearly all actives have a fitted effect of over 50% in size. Note: potency is the fitted concentration of half-maximal effect. In outline: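 Luminogenic proluciferin substrate, CYP2D6 enzyme; 10 min RT preincubation with compound, NADPH regeneration system added, 1 h RT. Stop/detection reagent, 20 min RT, luminescence read (RLU). Signal proportional to CYP activity.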
On the technique in general: A reporter such as luciferase makes a cellular process visible.

Assay [11] has as its target Cytochrome P450 2C19 (Homo sapiens) (UniProt P33261). In words: Cytochrome P450 Family 2 Subfamily C Member 19 (CYP2C19) small molecule antagonists: luciferase reporter qHTS assay (AID 1671197). Note: nearly all actives have a fitted effect of over 65% in size. Note: potency is the fitted concentration of half-maximal effect. In outline:
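Enzyme-substrate mix with proluciferin substrate (P450-Glo CYP2C19 system) preincubated with compounds 10 min at room temperature; NADPH regeneration solution added, 37C for 1 h; detection reagent stops reaction, luminescence read after 20 min. Ketoconazole positive control.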

Assay [12] has as its target Cytochrome P450 2C9 (Homo sapiens) (UniProt P11712). In words: Cytochrome P450 Family 2 Subfamily C Member 9 (CYP2C9) small molecule antagonists: luciferase reporter qHTS assay (AID 1671198). Note: nearly all actives have a fitted effect of over 50% in size. Note: potency is the fitted concentration of half-maximal effect. In outline: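 P450-Glo proluciferin substrate with CYP2C9 enzyme; 10 min RT preincubation, then NADPH regeneration 1 h at 37C; luciferin detection reagent 20 min RT, luminescence in relative luminescence units.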

For assay [13], the target named is Cytochrome P450 1A2 (Homo sapiens) (UniProt P05177). The assay is described as follows: Cytochrome P450 Family 1 Subfamily A Member 2 (CYP1A2) small molecule antagonists: luciferase reporter qHTS assay (AID 1671199). Note: nearly all actives have a fitted effect of over 50% in size. Note: potency is the fitted concentration of half-maximal effect. In short, it runs like this: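 Luminescence readout (relative luminescence units) after luciferin detection reagent, 20 min RT. Preceded by 1 h room-temperature CYP1A2 reaction with NADPH regeneration solution following 10 min compound preincubation with enzyme and proluciferin substrate. Furafylline positive control.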

Assay [14] concerns the target Voltage-gated inwardly rectifying potassium channel KCNH2 (Homo sapiens) (UniProt Q12809). The assay is described as follows: Human Ether-a-go-go-Related Gene (hERG) channel small molecule antagonists: fluorescence cell-based qHTS assay (AID 1671200). In short, it runs like this:
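Read-out: thallium influx as a surrogate for potassium, tracked as fluorescence (480 nm ex/540 nm em) every second for 2 min after Stimulus Buffer addition in dye-loaded hERG-U2OS cells.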

For assay [15], the target named is Cytochrome P450 3A4 (Homo sapiens) (UniProt P08684). The assay is described as follows: Cytochrome P450 Family 3 Subfamily A Member 4 (CYP3A4) small molecule antagonists: luciferase reporter qHTS assay (AID 1671201). Note: nearly all actives have a fitted effect of over 50% in size. Note: potency is the fitted concentration of half-maximal effect. In outline: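 Luminescent readout (RLU) proportional to CYP3A4 activity, from luciferin generated off a proluciferin substrate. Enzyme–substrate mix plus compound 10 min at room temp, NADPH regeneration 1 h, detection reagent 20 min.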

Assay [16] is described as follows: Caspase-3/7 induction in CHO-K1 cells by small molecules, qHTS assay (AID 1346980). Note: nearly all actives have a fitted effect of over 15% in size. In outline:
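Wild-type CHO-K1 cells exposed to compounds for 17hr at 37 C, 5% CO2. Caspase-3/7 activity then measured by Caspase-Glo 3/7 luminescence after 30min at room temperature.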

Assay [17] addresses Acetylcholinesterase (Homo sapiens) (UniProt P22303). The assay is described as follows: Acetylcholinesterase (AChE) small molecule antagonists: enzyme-based qHTS assay (AID 1347397; calls by dose curve; note: nearly all actives have a fitted effect of over 55% in size; note: potency is the fitted concentration of half-maximal effect). The note with it: Potency: AChE enzyme activity inhibition; outcome: AChE enzyme activity inhibition. In outline: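 Colorimetric DTNB read-out of thiocholine released from acetylthiocholine by recombinant human AChE (50 mU/mL as dispensed). Compounds were preincubated 30 min at RT before substrate/DTNB addition, with a 10 min RT reaction.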

Unmarked numbers belong to inactive results. Records with an inconclusive call do not appear. Active and inactive are the calls of the source. Unless noted, calls come from the whole dose curve; as a rule, active = well fitted curve in the direction sought with a large enough effect in the repeat runs; inconclusive = weak or mixed curves; inactive = no such curve, though single readings can be large; an effect the other way counts as inactive or inconclusive.

Chain of Cytochrome P450 2C9 (Homo sapiens) (P11712 whole entry, looked up): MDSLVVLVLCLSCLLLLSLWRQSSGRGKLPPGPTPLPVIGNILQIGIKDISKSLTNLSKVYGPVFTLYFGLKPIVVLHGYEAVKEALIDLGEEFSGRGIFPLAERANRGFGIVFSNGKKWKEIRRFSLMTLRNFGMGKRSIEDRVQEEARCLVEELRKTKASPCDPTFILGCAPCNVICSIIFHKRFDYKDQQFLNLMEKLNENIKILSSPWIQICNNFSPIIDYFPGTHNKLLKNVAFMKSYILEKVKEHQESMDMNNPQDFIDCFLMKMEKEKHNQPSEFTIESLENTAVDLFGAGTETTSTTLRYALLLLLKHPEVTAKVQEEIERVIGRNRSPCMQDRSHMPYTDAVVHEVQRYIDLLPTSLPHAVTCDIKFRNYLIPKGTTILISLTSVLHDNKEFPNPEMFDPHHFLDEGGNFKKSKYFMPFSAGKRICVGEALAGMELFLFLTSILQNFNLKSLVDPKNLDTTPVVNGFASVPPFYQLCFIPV
Chain of Thyrotropin-releasing hormone receptor (Homo sapiens) (P34981 whole entry, looked up): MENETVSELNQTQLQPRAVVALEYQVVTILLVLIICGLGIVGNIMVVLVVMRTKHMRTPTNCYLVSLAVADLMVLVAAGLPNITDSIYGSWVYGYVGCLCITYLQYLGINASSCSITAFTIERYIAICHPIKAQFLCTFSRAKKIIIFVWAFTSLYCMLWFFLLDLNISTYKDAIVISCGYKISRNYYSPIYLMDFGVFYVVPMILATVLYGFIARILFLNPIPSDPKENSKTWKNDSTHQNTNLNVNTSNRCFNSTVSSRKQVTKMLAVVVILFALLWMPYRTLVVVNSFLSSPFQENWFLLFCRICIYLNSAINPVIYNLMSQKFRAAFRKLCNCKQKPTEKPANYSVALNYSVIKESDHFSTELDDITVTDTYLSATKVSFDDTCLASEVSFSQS
Chain of Cytochrome P450 3A4 (Homo sapiens) (P08684 whole entry, looked up): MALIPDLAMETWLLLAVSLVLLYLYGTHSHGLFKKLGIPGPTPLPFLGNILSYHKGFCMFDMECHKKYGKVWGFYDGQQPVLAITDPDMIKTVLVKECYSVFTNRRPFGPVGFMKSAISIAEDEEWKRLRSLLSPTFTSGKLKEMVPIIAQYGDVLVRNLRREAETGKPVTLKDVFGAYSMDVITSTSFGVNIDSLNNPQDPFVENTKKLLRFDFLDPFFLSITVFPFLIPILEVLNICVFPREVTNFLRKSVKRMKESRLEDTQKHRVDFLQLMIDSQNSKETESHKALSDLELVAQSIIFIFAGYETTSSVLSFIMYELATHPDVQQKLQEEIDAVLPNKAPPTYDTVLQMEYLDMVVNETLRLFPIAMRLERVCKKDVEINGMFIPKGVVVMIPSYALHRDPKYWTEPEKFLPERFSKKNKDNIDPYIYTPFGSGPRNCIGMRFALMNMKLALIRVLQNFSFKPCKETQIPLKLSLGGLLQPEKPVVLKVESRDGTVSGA
Chain of Cytochrome P450 2C19 (Homo sapiens) (P33261 whole entry, looked up): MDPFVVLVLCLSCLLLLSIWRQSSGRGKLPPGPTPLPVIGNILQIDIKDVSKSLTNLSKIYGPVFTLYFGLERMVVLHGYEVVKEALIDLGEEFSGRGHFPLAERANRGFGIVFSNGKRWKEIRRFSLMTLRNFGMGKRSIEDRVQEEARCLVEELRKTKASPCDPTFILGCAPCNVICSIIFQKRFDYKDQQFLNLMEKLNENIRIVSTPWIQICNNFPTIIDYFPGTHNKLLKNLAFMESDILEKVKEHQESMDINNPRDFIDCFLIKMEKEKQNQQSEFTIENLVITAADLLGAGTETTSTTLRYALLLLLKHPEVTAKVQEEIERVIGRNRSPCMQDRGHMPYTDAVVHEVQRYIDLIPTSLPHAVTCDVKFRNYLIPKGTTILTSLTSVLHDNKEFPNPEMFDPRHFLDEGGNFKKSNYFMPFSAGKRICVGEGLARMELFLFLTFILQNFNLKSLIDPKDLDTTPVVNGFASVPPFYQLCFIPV
Chain of Cytochrome P450 1A2 (Homo sapiens) (P05177 whole entry, looked up): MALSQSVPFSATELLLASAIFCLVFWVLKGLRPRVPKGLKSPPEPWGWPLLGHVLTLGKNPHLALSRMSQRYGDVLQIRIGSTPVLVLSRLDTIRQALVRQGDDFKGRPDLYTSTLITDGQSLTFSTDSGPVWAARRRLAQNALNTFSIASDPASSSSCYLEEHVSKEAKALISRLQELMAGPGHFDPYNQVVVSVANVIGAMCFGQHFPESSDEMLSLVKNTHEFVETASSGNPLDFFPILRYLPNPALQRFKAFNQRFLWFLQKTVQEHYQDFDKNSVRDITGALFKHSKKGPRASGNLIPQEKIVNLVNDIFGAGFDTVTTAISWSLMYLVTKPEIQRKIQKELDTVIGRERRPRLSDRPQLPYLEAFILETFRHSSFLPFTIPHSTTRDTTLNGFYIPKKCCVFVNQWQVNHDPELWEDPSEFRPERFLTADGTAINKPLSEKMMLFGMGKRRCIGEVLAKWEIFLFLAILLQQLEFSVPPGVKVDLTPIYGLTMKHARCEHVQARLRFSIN
Chain of Acetylcholinesterase (Homo sapiens) (P22303 whole entry, looked up): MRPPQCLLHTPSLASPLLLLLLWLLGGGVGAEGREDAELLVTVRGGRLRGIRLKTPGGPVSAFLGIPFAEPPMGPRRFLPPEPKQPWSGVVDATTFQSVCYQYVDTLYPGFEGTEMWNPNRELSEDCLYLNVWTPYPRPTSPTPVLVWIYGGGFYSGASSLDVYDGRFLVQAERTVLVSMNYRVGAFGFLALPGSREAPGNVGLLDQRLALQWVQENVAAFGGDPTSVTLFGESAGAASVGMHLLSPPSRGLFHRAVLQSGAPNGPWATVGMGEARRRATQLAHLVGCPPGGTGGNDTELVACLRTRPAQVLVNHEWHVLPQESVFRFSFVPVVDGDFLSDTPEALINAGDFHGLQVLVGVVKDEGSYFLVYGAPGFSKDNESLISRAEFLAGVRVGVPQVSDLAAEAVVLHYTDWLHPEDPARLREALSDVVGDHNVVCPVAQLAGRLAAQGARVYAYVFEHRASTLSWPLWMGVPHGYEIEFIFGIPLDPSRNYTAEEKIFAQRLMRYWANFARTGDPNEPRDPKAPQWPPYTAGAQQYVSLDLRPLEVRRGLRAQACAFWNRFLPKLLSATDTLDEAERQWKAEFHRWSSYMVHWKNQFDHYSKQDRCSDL
Chain of Voltage-gated inwardly rectifying potassium channel KCNH2 (Homo sapiens) (Q12809 whole entry, looked up): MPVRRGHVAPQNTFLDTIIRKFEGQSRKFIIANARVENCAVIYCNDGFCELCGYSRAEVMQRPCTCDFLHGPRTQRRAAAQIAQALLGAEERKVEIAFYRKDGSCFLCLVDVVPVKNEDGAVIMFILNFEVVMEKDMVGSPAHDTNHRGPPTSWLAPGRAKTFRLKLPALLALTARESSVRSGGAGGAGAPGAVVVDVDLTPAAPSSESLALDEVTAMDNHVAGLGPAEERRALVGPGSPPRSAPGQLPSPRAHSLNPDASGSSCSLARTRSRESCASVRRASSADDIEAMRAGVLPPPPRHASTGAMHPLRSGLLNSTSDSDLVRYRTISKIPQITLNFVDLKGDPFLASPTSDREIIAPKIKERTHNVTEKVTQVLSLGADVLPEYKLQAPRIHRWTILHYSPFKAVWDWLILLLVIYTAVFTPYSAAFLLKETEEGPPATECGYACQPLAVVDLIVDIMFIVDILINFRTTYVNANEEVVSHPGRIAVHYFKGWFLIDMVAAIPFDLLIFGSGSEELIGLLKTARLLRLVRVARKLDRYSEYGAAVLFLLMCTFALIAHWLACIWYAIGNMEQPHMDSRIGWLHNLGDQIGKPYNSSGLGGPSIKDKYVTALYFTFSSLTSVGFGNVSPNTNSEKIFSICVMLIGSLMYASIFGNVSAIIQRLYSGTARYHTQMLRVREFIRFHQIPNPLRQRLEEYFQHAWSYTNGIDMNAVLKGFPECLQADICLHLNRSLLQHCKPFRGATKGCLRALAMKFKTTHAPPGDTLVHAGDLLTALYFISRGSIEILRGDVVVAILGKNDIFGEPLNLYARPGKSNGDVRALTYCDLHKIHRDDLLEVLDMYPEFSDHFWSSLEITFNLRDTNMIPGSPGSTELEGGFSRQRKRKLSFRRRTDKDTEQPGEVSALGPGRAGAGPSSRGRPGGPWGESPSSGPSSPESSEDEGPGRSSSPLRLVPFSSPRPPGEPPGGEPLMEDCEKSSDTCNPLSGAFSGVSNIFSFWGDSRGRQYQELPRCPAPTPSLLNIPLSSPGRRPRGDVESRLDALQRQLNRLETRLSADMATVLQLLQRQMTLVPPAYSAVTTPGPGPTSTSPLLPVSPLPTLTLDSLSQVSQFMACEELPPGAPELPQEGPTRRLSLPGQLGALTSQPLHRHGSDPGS
Chain of Nuclear receptor subfamily 1 group I member 2 (Homo sapiens) (O75469 whole entry, looked up): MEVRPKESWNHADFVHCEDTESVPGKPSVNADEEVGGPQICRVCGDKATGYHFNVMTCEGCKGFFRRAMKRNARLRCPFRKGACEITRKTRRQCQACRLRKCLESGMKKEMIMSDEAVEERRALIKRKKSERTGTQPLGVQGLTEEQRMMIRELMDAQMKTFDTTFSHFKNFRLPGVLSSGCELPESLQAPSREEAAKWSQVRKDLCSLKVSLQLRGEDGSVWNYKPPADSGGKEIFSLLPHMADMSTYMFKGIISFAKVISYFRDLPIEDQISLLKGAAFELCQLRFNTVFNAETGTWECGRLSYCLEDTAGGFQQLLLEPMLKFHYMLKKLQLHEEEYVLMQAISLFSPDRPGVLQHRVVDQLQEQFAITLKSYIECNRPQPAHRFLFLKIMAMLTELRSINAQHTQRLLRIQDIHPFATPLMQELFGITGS

On to `NCCOS(=O)(=O)O`, for which the compound was classed as inactive in [1] and in assay [3]. For the same compound, the Potency result in [2], in assay [4], in assay [5], in [6], in assay [7] and in [8] was “inactive” each time. Besides, the Potency result in assay [9], in assay [10], in assay [11], in assay [12], in assay [13] and in assay [14] was “inactive” throughout. In addition, the Potency result in assay [15] was “inactive”.

Consider `NNC(N)=O`, for which the call in assay [1], in assay [3] and in assay [16] was inactive. Further, the Potency result in [2], in assay [4], in assay [5], in assay [7], in assay [17] and in [8] was “inactive” in each case. In addition, the Potency result in assay [9], in [11], in assay [14] and in assay [15] was “inactive” in each case. Also, in [13], the Potency was 36.5 µM (active).

`CC(C)(C)C(=O)Cl`: the compound was called inactive in assay [1] and in assay [3]. Further, the Potency entry in assay [2], in [4], in [5], in [6], in assay [7] and in [17] was “inactive” throughout. Also, the Potency result in assay [8], in [9], in [10], in assay [11], in assay [12] and in [13] was “inactive” in each case. For the same compound, the Potency result in [14] and in assay [15] was “inactive” in each case.

Consider `C/C=C/CC#N`, for which the compound was called inactive in assay [1], in assay [3] and in [16]. Moreover, the Potency entry in assay [2], in [4], in assay [5], in assay [7], in assay [17] and in [8] was “inactive” in each case. Moreover, the Potency result in assay [9], in assay [11], in [12], in assay [14] and in assay [15] was “inactive” each time. Also, in [13], the Potency was 36.4 µM (active).

Turning to `CCN(CCO)CCn1c(Cc2ccccc2)nc2c1c(=O)n(C)c(=O)n2C`, the compound was called inactive in assay [1] and in assay [3]. Moreover, the Potency result in assay [2], in assay [4], in [5], in assay [6], in [7] and in assay [17] was “inactive” throughout. The Potency result in assay [8], in assay [9], in assay [10], in [11], in [12] and in [13] was “inactive” throughout. Besides, the Potency entry in [14] and in assay [15] was “inactive” throughout.

With `N#CC(Br)(Br)C(N)=O`, the call in assay [1] and in [3] was inactive. Besides, the Potency result in assay [2], in [5], in assay [13], in assay [14] and in [15] was “inactive” in each case. The Potency in assay [4] was 61.1 µM (active); in assay [10] it was 71 µM (active).

On to `CCOC(=O)C(SP(=S)(OC)OC)c1ccccc1` (stereo not drawn), for which the result in assay [1] and in assay [3] was inactive. For the same compound, the Potency entry in assay [2], in assay [4] and in [5] was “inactive” in each case. Besides, the Potency in assay [7] is 31.7 µM (active); in [17] it was 71 µM (active); in assay [8], 22.4 µM (active); in assay [10] it was 44.8 µM (active); in [11], 0.283 µM (active); in assay [12], 1.26 µM (active). Moreover, the Potency is 3.17 µM (active) in assay [13] and 2.83 µM (active) in assay [15].
